Assay outcomes: PubChem BioAssay, Sanford-Burnham Center for Chemical Genomics
CYP2C9 inh = blockers of cytochrome P450 2C9 activity – biochemical, luminescence, ADME assay, primary screen | P11712 | CYP2C9 Supersomes, luciferin-H conversion | inhibition, % at 5 µM | 20% of 96,000 active | AID 777, 2007;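 active = blocking of liver enzyme CYP2C9 beyond about 50% at 5 µM, limit read from the data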
PLAP activator = PLAP enzyme activators, biochemical, luminescence, HTS; Alkaline phosphatase, placental type (Homo sapiens), P05187; 1.2% of 96,000 active; activation fold at 20 µM; AID 696, 2007; purified PLAP enzyme, luminescent substrate read-out; hits give high values; in the data active = activation fold above about 2
CYP2C19 activ = human CYP2C19 activators, primary screen, biochemical, luminescence. AID 1025, 2008. activation factor at 5 µM. 96,000 tested, under 10 active. recombinant CYP2C19, luciferin-H EGE luminescence; hits give high values; 0 = fully inhibited enzyme, 1 = untreated enzyme;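 active = activation factor of at least 2 at 5 µM in the primary screen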;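 also: 0 = wells with 2.5 mM tranylcypromine and 1 = vehicle-only wells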
Target sequence (P33261 whole entry, looked up): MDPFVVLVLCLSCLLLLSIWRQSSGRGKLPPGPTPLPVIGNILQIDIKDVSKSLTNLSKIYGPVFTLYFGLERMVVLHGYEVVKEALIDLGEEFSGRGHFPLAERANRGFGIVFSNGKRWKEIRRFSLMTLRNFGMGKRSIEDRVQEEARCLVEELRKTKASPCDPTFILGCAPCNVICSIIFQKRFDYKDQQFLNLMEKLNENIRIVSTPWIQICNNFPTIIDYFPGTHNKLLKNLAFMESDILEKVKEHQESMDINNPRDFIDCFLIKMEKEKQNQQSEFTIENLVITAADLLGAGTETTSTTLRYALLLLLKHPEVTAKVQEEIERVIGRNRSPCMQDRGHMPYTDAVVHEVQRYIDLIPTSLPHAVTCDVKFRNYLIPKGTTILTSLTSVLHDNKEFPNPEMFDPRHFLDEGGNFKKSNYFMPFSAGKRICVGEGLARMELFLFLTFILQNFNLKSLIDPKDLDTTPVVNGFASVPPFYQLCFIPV
CYP2C19 inh = blockers of cytochrome P450 2C19 activity – biochemical, luminescence, ADME assay, primary screen; inhibition, % at 5 µM; AID 778, 2007; P33261; CYP2C19 Supersomes, luciferin-H EGE luminescence, 30 min; 21% of 96,000 active;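 active = CYP2C19 inhibition above a set limit at 5 µM in the primary screen, cut at about 50% in these data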;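 also: plate controls were negative control wells for no effect and 2.5 mM tranylcypromine positive control for full effect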
CYP2C9 activ = human CYP2C9 activators, primary screen, biochemical, luminescence | recombinant CYP2C9, luciferin-H conversion; hits give high values; factor 1 = untreated enzyme, 0 = blocked | activation factor at 5 µM | 1.4% of 96,000 active | AID 1024, 2008;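 active = activation factor of 2 or more for CYP2C9 at a 5 µM dose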;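 also: 0 = sulfaphenazole-blocked wells and 1 = vehicle-only wells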
Numbers without * were called inactive. Compounds with a hit are over-represented: about 31% of the library has one in this group of screens.

SMILES	CYP2C9 inh	PLAP activator	CYP2C19 activ	CYP2C19 inh	CYP2C9 activ
CCC(=O)Nc1ccccc1Oc1ccccc1	34	1.3	0.5	49	0.7
Cc1nn(Cc2ccccc2Cl)c(C)c1C(=O)NC1=NCCS1	42	1	0.3	66*	0.6
COCCSc1ccccc1C(=O)Nc1nncs1	-2	1	1	0	1
Cc1cc([N+](=O)[O-])cnc1NC(C)c1ccccc1 (stereo unspecified)	50	1	0.4	65*	0.5
CC(Sc1nnc(-c2cccnc2)n1-c1ccccc1)C(=O)NCc1ccc2c(c1)OCO2 (stereo unspecified)	91*	0.9	0.5	46	0.1
Clc1cccc(CON/C=N/c2ncnc3sccc23)c1	50*	0.8	0.2	80*	0.5
COc1ccc(C2C(=O)N(CCc3ccccc3)CC(=O)N2C2CCCCC2)cc1 (stereo unspecified)	30	1.8	0.9	14	0.7
COc1ccc2c(c1OC)C(=O)OC2Nc1ccccc1S(=O)(=O)C(F)F (stereo unspecified)	-11	0.9	1.3	-26	1.1
Cc1ccc2c(c1)c1c(n2CC(O)Cn2c(C)nc3ccccc32)C(=O)CCC1 (stereo unspecified)	86*	1.6	1	2	0.1
COc1cccc(N(CC(=O)NCCSc2ccc(Cl)cc2)S(C)(=O)=O)c1	16	1.1	0.9	14	0.8
COC(=O)c1ccccc1NC(=O)CSCC(=O)Nc1ccccc1	34	1	0.5	53*	0.7
COCC(C)n1c(SCc2nc(N)nc(Nc3ccccc3C)n2)nc2ccccc2c1=O (stereo unspecified)	95*	1.7	0.3	74*	0
Cc1ccn2c(-c3csc(NCc4ccco4)n3)c(C)nc2c1	19	1.1	0.7	25	0.8
CCCc1cc(Nc2cccc(OCC)c2)n2ncnc2n1	48	2*	0.8	19	0.5
CCN(CC)c1ccc(-c2nn3c(-c4cccnc4)nnc3s2)cc1	27	1.7	0.7	28	0.7
CCOC(=O)C(CC)/C(C)=N/NC(=O)c1ccc([N+](=O)[O-])cc1 (stereo unspecified)	-1	1	0.7	26	1
CC(C(=O)c1ccccc1)n1cnc2ccccc2c1=O (stereo unspecified)	38	0.9	0.7	35	0.6
c1ccc(CSc2nnc([C@@H]3CCCN3)o2)cc1	10	1	0.8	16	0.9
Cc1ccc(S(=O)(=O)c2c(N)n(CCC(C)C)c3nc4ccccc4nc23)cc1	48	1.4	0.6	43	0.5
O=C(NCc1ccccc1)c1cccc(S(=O)(=O)N2CCOCC2)c1	0	1	0.6	36	1
C=CCOC(=O)C1=C(C)Nc2nnnn2C1c1cc(OC)ccc1OC (stereo unspecified)	51*	1.1	0.3	71*	0.5
O=C(OCC#CCSc1nc2ccccc2s1)c1ccco1	72*	1.1	0.2	83*	0.3
O=c1[nH]c(CSc2nnc(-c3ccncc3)n2Cc2ccco2)nc2ccccc12	56*	1	0.5	47	0.4
O=C(Nc1ccccc1C(=O)NCc1ccco1)c1ccco1	71*	1	0.6	36	0.3
O=C(Nc1ccccc1)c1ccc(S(=O)(=O)N2CCOCC2)cc1	13	0.8	0.9	7	0.9
SMILES	CYP2C9 inh	PLAP activator	CYP2C19 activ	CYP2C19 inh	CYP2C9 activ
CN(C)C(=O)c1ccccc1-c1ccccc1	6	1.1	0.8	23	0.9
Cc1ccc(S(=O)(=O)NNC(=O)c2sccc2-n2cccc2)cc1	24	1.1	0.7	31	0.8
CCOC(=O)c1ccccc1NC(=O)c1cncc(Br)c1	-4	1	0.9	14	1
Cc1ccc(/C=N/NC(=O)CSc2nc3ccccc3n2C)s1	-50	1	0.8	18	1.5
CCNC(=O)C1CC(=O)N(c2ccc(Br)cc2)C1 (stereo unspecified)	7	1	0.3	70*	0.9
CCCCn1c(NC(C)=O)c(C#N)c2nc3ccccc3nc21	14	1.1	0.9	11	0.9
